The values below come from PubChem BioAssay (Tox21).

Values without a mark were called inactive. Results filed as inconclusive are left out. Active and inactive are the calls of the source. Unless noted, calls follow the shape of the dose curve; as a rule, active = well fitted curve in the direction sought with a large enough effect in the repeat runs; inconclusive = weak or mixed curves; inactive = no such curve, though single readings can be large; an effect the other way counts as inactive or inconclusive.

Experiment [1] is described as follows: qHTS assay to identify small molecule agonists of the androgen receptor (AR) signaling pathway in the presence of an antagonist - cell viability counter screen (AID 1259379). Also: nearly all actives have a fitted effect of over 25% in size. Also: potency is read from the fitted curve at half-maximal effect. The procedure, abridged: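 Fluorescence from CellTiter-Fluor, added after 15 hr and read 1 hr later, gave cell viability. Cells were MDA-kb2 exposed to compounds (15 concentrations) in the presence of 3.0uM nilutamide at 37C, 0% CO2.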
(In general: Quantitative high-throughput screening tests each substance at several concentrations.)

Experiment [2] in a line: qHTS assay to identify small molecule agonists of the estrogen receptor beta (ER-beta) signaling pathway - cell viability counter screen (AID 1259380). Also: nearly all actives have a fitted effect of over 30% in size. Also: potency is read from the fitted curve at half-maximal effect. The procedure, abridged: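 Same-well viability counter screen. Cells: ER-beta-UAS-bla HEK293T, plated 6 hr before compound, in 2% charcoal-stripped FBS. Compound exposure 16 hr, 37C; viability by CellTiter-Glo luminescence after 30 min at room temperature.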

A short description of experiment [3]: qHTS assay to identify small molecule antagonists of the estrogen receptor beta (ER-beta) signaling pathway - cell viability counter screen (AID 1259382). Also: nearly all actives have a fitted effect of over 55% in size. Also: potency is read from the fitted curve at half-maximal effect. The procedure, abridged:
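Following a 6 hr plating period, HEK293T cells carrying a UAS-driven beta-lactamase reporter under ER-beta control received compounds and 1nM E2 (final). After 16 hr at 37C and 2 hr substrate loading, CellTiter-Glo luminescence indicated viability.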

Experiment [4] addresses Estrogen receptor (Homo sapiens) (UniProt P03372). The experiment can be described thus: qHTS assay to identify small molecule agonists of the estrogen receptor alpha (ER-alpha) signaling pathway in the presence of an antagonist (AID 1259383; calls by dose curve; also: top concentration of the series differs between compounds; nearly all actives have a fitted effect of over 15% in size). An outline of the steps: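 Cells are hormone-deprived for 5 days (charcoal-stripped FBS, no phenol red), plated for 24hr, spiked with 10.0nM ICI-182,780, then dosed at 15 concentrations. After 22hr at 37C, ONE-Glo luminescence reports ERE-luciferase activity.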

Experiment [5] is described as follows: qHTS assay to identify small molecule agonists or antagonists of the thyroid stimulating hormone receptor (TSHR) signaling pathway - wild type cell line counter screen (AID 1259384; calls by dose curve). An outline of the steps:
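Wild-type HEK293 cells were plated 18 h at 37 C/5% CO2, pin-dosed with compound plus Ro20-1724 medium, held 30 min at room temperature, then given cAMP-d2 and anti-cAMP-cryptate; fluorescence was read after 1 h. Fifteen concentrations, triplicate.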

Experiment [6] has as its target Thyrotropin receptor (Homo sapiens) (UniProt P16473). The experiment can be described thus: qHTS assay to identify small molecule antagonists of the thyroid stimulating hormone receptor (TSHR) signaling pathway (AID 1259385; calls by dose curve; also: nearly all actives have a fitted effect of over 20% in size; also: potency is read from the fitted curve at half-maximal effect). The procedure, abridged: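 TSHR-HEK293 cells were plated and held 18 h at 37C/5% CO2, then given compound plus Ro20-1724 and stimulated with TSH at 1.5 ng/mL final. After 30 min at room temperature, cAMP was detected with cAMP-d2/anti-cAMP-cryptate (1 h) by fluorescence.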

Experiment [7] is described as follows: qHTS assay to identify small molecule agonists of the estrogen receptor alpha (ER-alpha) signaling pathway in the presence of an antagonist - cell viability counter screen (AID 1259386).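 Also: cells exposed to compounds for 22 h at 37 °C before the viability read; nearly all actives have a fitted effect of over 30% in size.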 Also: potency is read from the fitted curve at half-maximal effect. An outline of the steps:
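Cells are starved of estrogens for 5 days in charcoal-stripped serum, seeded for 24hr and co-treated with ICI-182,780 (10.0nM final) and test compounds. After 22hr at 37C, viability is read as CellTiter-Fluor fluorescence.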

Experiment [8] addresses Progesterone receptor (Homo sapiens) (UniProt P06401). As to the kind of experiment: qHTS assay to identify small molecule agonists of the progesterone receptor (PR) signaling pathway (AID 1346784; calls by dose curve; also: nearly all actives have a fitted effect of over 30% in size). The procedure, abridged: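 Beta-lactamase reporter read-out: after 16 hr compound treatment at 37C and a further 2 hr at room temperature with LiveBLAzer B/G FRET substrate, fluorescence was measured in PR-UAS-bla HEK 293T cells grown in 2% charcoal-stripped serum.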

Experiment [9] can be described thus: qHTS assay to identify small molecule antagonists of the progesterone receptor (PR) signaling pathway - cell viability counter screen (AID 1346798). Also: nearly all actives have a fitted effect of over 50% in size. Also: potency is read from the fitted curve at half-maximal effect. The procedure, abridged: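 HEK293T PR-UAS-bla, 2% charcoal-stripped FBS; 4 hr pre-plate; cpd + R5020, 16 h 37C; LiveBLAzer read first; then CellTiter-Glo 30 min RT, luminescence.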
The nature of experiment [10]: qHTS assay to identify small molecule agonists of the progesterone receptor (PR) signaling pathway - cell viability counter screen (AID 1346799; calls by dose curve; also: nearly all actives have a fitted effect of over 45% in size; also: potency is read from the fitted curve at half-maximal effect). The procedure, abridged: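 Luminescence from CellTiter-Glo, added after the beta-lactamase FRET read in the same wells, gave cytotoxicity in PR-UAS-bla HEK293T cells treated with compounds for 16 hr at 37C.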
Experiment [11] is described as follows: qHTS assay to identify small molecule antagonists of the TGF-beta/Smad signaling pathway - cell viability counter screen (AID 1346824). Also: nearly all actives have a fitted effect of over 50% in size. Also: potency is read from the fitted curve at half-maximal effect. An outline of the steps:
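SBE-bla HEK 293T cells were plated overnight at 37 C, then given compounds in DMSO plus TGF-beta1 (added as 0.25 ng/mL solution) for 5 hr. After the bla read, CellTiter-Glo was added to the same wells and luminescence read after 30 min at room temperature.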

Experiment [12] can be described thus: qHTS assay to identify small molecule agonists of the TGF-beta/Smad signaling pathway - cell viability counter screen (AID 1346829). Also: nearly all actives have a fitted effect of over 45% in size. Also: potency is read from the fitted curve at half-maximal effect. An outline of the steps:
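HEK 293T SBE-bla line, 5 hr compound exposure at 37 C, multiplexed CellTiter-Glo viability read by luminescence.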

Experiment [13] addresses Thyrotropin-releasing hormone receptor (Homo sapiens) (UniProt P34981). The experiment can be described thus: qHTS assay to identify small molecule agonists of the thyrotropin-releasing hormone receptor (TRHR) signaling pathway (AID 1346891; calls by dose curve; also: series mostly up to about 58 µM). The procedure, abridged:
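Intracellular calcium rise, read as fluorescence every second for 3 min, served as the agonist signal in dye-loaded HEK293 cells expressing TRHR; each compound ran at 15 concentrations in triplicate.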

Experiment [14] is described as follows: Human pregnane X receptor (PXR) small molecule agonists, qHTS cell viability counter screen (AID 1346977). Also: nearly all actives have a fitted effect of over 50% in size. Also: potency is read from the fitted curve at half-maximal effect. The procedure, abridged:
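PXR-Luc HepG2, 2,000 cells/well, 5% charcoal-stripped FBS; 5hr settle; cpd 24hr, 37C/5% CO2; CellTiter-Fluor at 23hr, read 1hr later (fluorescence).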

Experiment [15] can be described thus: Caspase-3/7 induction in HepG2 cells by small molecules, qHTS assay (AID 1346978). Also: nearly all actives have a fitted effect of over 15% in size. Also: potency is read from the fitted curve at half-maximal effect. The procedure, abridged: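 Wild-type HepG2 cells (2,000/well) were settled 5 h at 37 C, 5% CO2, then exposed to compounds in DMSO for 17 h. Caspase-3/7 activity was read by luminescence 30 min after adding Caspase-Glo 3/7 reagent at room temperature.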
Experiment [16] concerns the target Thyrotropin-releasing hormone receptor (Homo sapiens) (UniProt P34981). The experiment can be described thus: qHTS assay to identify small molecule antagonists of the thyrotropin-releasing hormone receptor (TRHR) signaling pathway (AID 1346877; active = well fitted inhibition curve with a large enough effect in the repeat runs, not every such curve was filed as active; also: series mostly up to about 51 µM). An outline of the steps: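 Cells (TRHR-HEK293) are plated and kept 18 h at 37 °C/5% CO2. A calcium-sensitive dye is added for 2 h, compound follows for 5 min at room temperature, and TRH is then given at 1 nM final.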

For experiment [17], the target named is Progesterone receptor (Homo sapiens) (UniProt P06401). The experiment can be described thus: qHTS assay to identify small molecule antagonists of the progesterone receptor (PR) signaling pathway (AID 1346795; active = well fitted inhibition curve with a large enough effect in the signal ratio in the repeat runs, not every such curve was filed as active; the % refers to the signal ratio). An outline of the steps:
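Read-out is fluorescence from the LiveBLAzer B/G FRET substrate, cleaved by a UAS-controlled beta-lactamase in PR-UAS-bla HEK293T cells after 16 hr exposure to compound plus 1 nM promegestone (final), followed by 2 hr at room temperature.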

The nature of experiment [18]: qHTS assay to identify small molecule agonists of the TGF-beta/Smad signaling pathway (AID 1346859; active = well fitted activation curve with a large enough effect in the signal ratio in the repeat runs, not every such curve was filed as active; the % refers to the signal ratio; also: series mostly up to about 77 µM). The procedure, abridged:
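SBE-bla HEK 293T, 4,000 cells/well, plated o/n; cpd in DMSO, 5 hr, 37 C/5% CO2; B/G FRET substrate 2 hr RT; ex 405, em 460/530 nm.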

Chain of Estrogen receptor (Homo sapiens) (P03372 whole entry, looked up): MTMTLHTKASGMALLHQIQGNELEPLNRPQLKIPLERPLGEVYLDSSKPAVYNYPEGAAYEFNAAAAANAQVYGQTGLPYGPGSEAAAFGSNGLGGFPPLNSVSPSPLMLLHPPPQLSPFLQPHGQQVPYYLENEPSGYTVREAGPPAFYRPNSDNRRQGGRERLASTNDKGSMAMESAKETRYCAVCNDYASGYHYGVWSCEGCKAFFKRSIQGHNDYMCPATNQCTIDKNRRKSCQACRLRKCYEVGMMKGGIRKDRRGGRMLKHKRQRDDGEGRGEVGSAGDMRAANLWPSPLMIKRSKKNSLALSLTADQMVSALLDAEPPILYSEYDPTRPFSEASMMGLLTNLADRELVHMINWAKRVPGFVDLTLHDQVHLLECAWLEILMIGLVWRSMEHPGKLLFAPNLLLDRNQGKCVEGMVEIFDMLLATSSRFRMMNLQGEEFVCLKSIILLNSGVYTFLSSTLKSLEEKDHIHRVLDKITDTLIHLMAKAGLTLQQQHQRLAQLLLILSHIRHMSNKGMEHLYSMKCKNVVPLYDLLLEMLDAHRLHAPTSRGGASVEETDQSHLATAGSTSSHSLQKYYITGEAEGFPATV
Chain of Progesterone receptor (Homo sapiens) (P06401 whole entry, looked up): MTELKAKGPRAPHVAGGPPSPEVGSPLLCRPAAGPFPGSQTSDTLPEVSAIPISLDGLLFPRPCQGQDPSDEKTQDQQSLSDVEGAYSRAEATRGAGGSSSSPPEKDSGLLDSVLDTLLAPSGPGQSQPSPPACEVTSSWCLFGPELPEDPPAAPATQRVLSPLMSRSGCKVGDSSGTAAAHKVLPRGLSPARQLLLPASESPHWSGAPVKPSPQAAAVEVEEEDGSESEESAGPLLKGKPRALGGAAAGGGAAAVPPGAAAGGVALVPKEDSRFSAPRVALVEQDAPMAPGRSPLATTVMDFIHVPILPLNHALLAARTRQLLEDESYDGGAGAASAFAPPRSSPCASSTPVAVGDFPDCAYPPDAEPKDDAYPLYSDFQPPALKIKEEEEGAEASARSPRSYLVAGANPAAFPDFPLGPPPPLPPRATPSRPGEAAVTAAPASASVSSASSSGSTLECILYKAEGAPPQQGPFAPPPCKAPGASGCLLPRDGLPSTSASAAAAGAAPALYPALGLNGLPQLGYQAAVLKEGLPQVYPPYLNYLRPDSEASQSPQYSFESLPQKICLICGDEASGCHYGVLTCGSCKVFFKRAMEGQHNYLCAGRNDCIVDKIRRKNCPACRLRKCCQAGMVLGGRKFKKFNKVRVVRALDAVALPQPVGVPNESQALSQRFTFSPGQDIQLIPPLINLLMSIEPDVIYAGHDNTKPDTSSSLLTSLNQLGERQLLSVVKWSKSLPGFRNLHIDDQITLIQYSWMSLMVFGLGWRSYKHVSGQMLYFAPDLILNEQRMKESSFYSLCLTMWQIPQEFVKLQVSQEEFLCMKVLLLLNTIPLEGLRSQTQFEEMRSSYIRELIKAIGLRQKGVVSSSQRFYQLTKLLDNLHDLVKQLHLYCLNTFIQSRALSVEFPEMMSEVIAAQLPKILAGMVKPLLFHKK
Chain of Thyrotropin-releasing hormone receptor (Homo sapiens) (P34981 whole entry, looked up): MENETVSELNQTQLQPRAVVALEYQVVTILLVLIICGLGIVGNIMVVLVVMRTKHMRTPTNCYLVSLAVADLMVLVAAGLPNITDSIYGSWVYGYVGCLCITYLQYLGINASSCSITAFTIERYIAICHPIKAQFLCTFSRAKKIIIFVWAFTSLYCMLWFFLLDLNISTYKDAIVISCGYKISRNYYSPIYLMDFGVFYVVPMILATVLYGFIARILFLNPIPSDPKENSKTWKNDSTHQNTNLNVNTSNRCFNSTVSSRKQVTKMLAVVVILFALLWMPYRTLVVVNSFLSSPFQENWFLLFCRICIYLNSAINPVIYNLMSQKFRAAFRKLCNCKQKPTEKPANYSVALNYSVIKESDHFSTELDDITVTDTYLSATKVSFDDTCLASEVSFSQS
Chain of Thyrotropin receptor (Homo sapiens) (P16473 whole entry, looked up): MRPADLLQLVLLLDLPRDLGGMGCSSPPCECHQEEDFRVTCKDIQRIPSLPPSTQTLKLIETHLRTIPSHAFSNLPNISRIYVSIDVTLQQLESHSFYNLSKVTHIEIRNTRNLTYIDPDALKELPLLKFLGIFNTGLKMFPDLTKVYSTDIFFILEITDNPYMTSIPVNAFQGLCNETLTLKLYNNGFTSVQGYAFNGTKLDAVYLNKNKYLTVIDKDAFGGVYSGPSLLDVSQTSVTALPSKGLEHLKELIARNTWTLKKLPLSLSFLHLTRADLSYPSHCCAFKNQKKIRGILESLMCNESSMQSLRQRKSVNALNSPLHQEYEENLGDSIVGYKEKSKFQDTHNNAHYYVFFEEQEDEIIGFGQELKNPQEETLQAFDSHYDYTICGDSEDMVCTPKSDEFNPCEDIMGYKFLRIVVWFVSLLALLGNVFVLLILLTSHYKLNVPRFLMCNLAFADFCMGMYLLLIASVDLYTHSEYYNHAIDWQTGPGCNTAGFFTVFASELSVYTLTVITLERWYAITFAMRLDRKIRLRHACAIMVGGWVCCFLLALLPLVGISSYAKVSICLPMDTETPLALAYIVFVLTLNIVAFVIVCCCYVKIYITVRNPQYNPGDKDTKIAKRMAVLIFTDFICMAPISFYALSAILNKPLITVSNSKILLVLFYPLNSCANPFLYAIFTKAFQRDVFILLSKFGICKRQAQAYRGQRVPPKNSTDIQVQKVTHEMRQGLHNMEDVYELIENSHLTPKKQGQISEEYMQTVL

For `C[C@@H](Oc1ccc(Cl)cc1Cl)C(=O)O`, the Potency result in experiment [1], in experiment [2], in [3], in experiment [4], in experiment [6] and in [7] was “inactive” each time. In addition, the Potency entry in experiment [8], in experiment [9], in [10], in experiment [11], in [12] and in experiment [13] was “inactive” in each case. The Potency result in [14] and in experiment [15] was “inactive” in each case. For the same compound, in experiment [5], the call was inactive.

Regarding `O=[N+]([O-])c1cc(C(F)(F)F)c(Cl)c([N+](=O)[O-])c1Cl`, the Potency in experiment [1] is 27.3 µM (active); in [2], 27.3 µM (active); in [3], 30.6 µM (active); in experiment [6], 61.1 µM (active); in experiment [7] it was 54.5 µM (active); in [9], 54.5 µM (active). In addition, the Potency in [11] is 49 µM (active); in [12] it was 49 µM (active); in experiment [14], 27.3 µM (active); in [15] it was 21.7 µM (active). The Potency entry in experiment [4], in [16] and in experiment [13] was “inactive” in each case. Moreover, the compound was classed as inactive in experiment [5].

Turning to `CN(C)C1CSSSC1`, the Potency result in [1], in experiment [2], in experiment [3], in experiment [4], in experiment [6] and in experiment [7] was “inactive” throughout. The Potency entry in experiment [8], in experiment [17], in experiment [9], in [10], in experiment [12] and in experiment [16] was “inactive” in each case. In addition, the Potency result in [13], in [14] and in experiment [15] was “inactive” each time. Besides, the outcome in experiment [5] and in [18] was inactive.

Consider `Clc1ccc(-c2ccc(Cl)c(Cl)c2Cl)c(Cl)c1Cl`, for which the Potency result in [1], in experiment [3], in experiment [4], in [7], in [8] and in experiment [11] was “inactive” throughout. Moreover, the Potency entry in [12], in experiment [13], in experiment [14] and in experiment [15] was “inactive” in each case. Moreover, the Potency in experiment [2] is 58.2 µM (active); in experiment [6] it was 58.2 µM (active); in experiment [9], 23.2 µM (active); in [10], 41.2 µM (active). Also, the result in experiment [5] was inactive.

Take `CCCCCCCCCCCCCC[P+](CCCCCC)(CCCCCC)CCCCCC` (tested in a mixture with another compound): the Potency in [1] is 8.63 µM (active); in experiment [2], 24.3 µM (active); in [3], 27.3 µM (active); in [7], 17.2 µM (active); in experiment [9], 30.6 µM (active); in experiment [10] it was 27.3 µM (active). The Potency in experiment [12] was 49 µM (active); in [14], 3.86 µM (active); in experiment [15] it was 19.3 µM (active). Besides, the Potency result in [4] is “inactive”. In addition, in experiment [5], the result was inactive.

For `BrCBr`, the Potency entry in experiment [1], in experiment [2], in experiment [3], in [4], in experiment [6] and in experiment [7] was “inactive” in each case. Also, the Potency result in experiment [8], in [17], in experiment [9], in experiment [10], in experiment [11] and in [12] was “inactive” in each case. The Potency entry in [16], in experiment [13], in experiment [14] and in experiment [15] was “inactive” throughout. In experiment [18], the call was inactive.

For the compound `Oc1ccc(C2(c3ccc(O)cc3)c3ccccc3-c3ccccc32)cc1`, the Potency in experiment [1] is 34.4 µM (active); in [2] it was 48.6 µM (active); in experiment [3] it was 61.1 µM (active); in [9], 48.6 µM (active). Besides, the Potency entry in experiment [4], in experiment [6], in experiment [11], in experiment [16] and in experiment [13] was “inactive” throughout. Moreover, the compound was called inactive in experiment [5] and in experiment [18].
